What was measured:
Assay in all cases: DAPPL (digital affinity profiling via proximity ligation, sequencing); 10 mM Tris-HCl pH 7.5, 50 mM NaCl, 1 mM DTT, 4% glycerol, room temperature, 30 min; GST-TFs on glutathione beads, 16-mer random dsDNA library, 0.1% formaldehyde crosslink after washing; high values mean tight binding
[1] = molecular target: T1, FEV (Homo sapiens, UniProt Q99581 1-238); conditions: protein: recombinant; tags: N-terminal GST; dsDNA, one strand shown
T1 sequence: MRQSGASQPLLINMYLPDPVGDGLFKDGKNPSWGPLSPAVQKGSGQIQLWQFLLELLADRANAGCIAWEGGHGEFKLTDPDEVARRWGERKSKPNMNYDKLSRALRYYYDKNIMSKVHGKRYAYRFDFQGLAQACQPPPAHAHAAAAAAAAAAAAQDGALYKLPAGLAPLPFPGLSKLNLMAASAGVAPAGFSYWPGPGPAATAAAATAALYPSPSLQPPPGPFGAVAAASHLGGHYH
In short: (§1)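 Pools of DNA-barcoded human transcription factors, expressed in yeast as GST fusions on glutathione beads and combined with a tag-only sample, were incubated with 200 nmole of a 16-mer random double-stranded DNA library. Incubation took 30 min at room temperature in Tris/NaCl/DTT/glycerol buffer and was followed by washing, 0.1% formaldehyde crosslinking, proximity ligation (BsaI/T4 ligase, 1 h, 37 °C), PCR amplification and sequencing on an Illumina NextSeq500. Binding signal is the ratio of a hexamer's read frequency for a factor to its frequency for the tag-only sample.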

[2] = molecular target: ETV5 (Homo sapiens, UniProt P41161 1-510); conditions: protein: recombinant; tags: N-terminal GST; dsDNA, one strand shown
ETV5, sequence (P41161 whole entry): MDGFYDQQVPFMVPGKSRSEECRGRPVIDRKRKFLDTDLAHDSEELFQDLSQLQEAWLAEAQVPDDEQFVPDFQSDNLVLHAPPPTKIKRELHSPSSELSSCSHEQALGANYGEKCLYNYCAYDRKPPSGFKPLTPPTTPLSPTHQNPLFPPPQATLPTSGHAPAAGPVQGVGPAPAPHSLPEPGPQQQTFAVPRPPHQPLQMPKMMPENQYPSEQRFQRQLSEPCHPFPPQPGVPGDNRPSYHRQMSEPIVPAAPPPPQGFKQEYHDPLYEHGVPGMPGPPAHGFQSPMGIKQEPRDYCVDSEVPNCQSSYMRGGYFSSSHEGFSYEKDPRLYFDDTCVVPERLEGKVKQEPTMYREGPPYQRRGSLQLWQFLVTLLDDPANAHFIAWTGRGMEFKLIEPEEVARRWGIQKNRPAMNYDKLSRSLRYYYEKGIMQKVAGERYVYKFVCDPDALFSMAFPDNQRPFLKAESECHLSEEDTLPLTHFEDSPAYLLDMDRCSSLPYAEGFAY
In short: as §1

[3] = molecular target: HSF1 (Homo sapiens, UniProt Q00613 1-529); conditions: protein: recombinant; tags: N-terminal GST; chain copies: 3; dsDNA, one strand shown
HSF1, sequence (Q00613 whole entry): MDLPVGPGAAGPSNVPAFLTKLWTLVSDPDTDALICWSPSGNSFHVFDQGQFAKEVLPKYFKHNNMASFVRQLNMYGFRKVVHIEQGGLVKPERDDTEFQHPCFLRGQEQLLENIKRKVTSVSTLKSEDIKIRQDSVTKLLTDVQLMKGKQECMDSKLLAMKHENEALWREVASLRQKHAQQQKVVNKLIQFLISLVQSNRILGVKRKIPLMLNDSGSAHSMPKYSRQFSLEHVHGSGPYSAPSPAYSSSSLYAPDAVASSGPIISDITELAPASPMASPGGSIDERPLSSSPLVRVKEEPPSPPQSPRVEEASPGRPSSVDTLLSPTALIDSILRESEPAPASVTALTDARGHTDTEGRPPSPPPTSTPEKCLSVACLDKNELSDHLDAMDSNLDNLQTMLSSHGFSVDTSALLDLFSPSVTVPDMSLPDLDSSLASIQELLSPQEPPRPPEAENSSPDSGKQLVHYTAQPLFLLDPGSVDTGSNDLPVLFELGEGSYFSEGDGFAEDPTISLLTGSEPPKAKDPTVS
In short: as §1

[4] = molecular target: T2, SPIC (Homo sapiens, UniProt Q8N5J4 1-248); conditions: protein: recombinant; tags: N-terminal GST; dsDNA, one strand shown
T2 sequence: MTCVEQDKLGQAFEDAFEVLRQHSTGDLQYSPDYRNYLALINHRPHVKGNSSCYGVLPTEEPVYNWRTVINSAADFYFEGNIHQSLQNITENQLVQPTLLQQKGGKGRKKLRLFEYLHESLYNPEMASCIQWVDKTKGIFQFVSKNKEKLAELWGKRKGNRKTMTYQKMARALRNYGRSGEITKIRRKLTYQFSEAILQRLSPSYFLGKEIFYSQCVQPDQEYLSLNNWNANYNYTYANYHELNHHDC
In short: as §1

[5] = molecular target: ELF4 (Homo sapiens, UniProt Q99607 1-663); conditions: protein: recombinant; tags: N-terminal GST; dsDNA, one strand shown
ELF4, sequence (Q99607 whole entry): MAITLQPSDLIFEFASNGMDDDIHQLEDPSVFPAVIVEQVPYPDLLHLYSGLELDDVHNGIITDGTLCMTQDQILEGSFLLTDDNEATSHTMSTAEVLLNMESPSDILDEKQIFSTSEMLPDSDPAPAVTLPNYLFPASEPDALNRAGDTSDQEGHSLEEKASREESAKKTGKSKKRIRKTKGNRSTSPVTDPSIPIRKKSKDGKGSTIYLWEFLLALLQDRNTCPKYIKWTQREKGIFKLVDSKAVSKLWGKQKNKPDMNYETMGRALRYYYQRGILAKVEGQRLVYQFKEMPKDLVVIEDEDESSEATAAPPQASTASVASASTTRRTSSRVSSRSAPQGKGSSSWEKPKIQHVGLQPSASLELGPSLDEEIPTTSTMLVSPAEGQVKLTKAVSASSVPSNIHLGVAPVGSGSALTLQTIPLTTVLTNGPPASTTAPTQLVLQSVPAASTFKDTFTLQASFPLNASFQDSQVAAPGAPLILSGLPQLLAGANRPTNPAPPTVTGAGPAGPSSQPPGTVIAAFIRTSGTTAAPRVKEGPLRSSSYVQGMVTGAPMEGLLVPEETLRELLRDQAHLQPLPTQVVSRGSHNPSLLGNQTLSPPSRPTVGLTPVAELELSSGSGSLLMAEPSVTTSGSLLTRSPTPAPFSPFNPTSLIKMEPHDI
In short: as §1

[6] = molecular target: T3, ELK4 (Homo sapiens, UniProt P28324-2 1-405); conditions: protein: recombinant; tags: N-terminal GST; dsDNA, one strand shown
T3 sequence: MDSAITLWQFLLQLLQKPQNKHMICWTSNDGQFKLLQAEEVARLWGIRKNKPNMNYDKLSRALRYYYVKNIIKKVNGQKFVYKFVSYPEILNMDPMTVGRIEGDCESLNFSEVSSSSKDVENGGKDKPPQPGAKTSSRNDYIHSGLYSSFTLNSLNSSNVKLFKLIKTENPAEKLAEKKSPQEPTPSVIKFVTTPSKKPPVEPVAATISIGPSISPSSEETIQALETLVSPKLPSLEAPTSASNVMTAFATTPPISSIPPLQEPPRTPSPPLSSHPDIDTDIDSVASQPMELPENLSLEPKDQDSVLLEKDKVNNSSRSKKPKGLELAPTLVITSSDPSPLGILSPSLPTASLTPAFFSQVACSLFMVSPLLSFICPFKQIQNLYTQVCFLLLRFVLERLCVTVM
In short: as §1

[7] = molecular target: T4, ETV2 (Homo sapiens, UniProt O00321 1-342); conditions: protein: recombinant; tags: N-terminal GST; dsDNA, one strand shown
T4 sequence: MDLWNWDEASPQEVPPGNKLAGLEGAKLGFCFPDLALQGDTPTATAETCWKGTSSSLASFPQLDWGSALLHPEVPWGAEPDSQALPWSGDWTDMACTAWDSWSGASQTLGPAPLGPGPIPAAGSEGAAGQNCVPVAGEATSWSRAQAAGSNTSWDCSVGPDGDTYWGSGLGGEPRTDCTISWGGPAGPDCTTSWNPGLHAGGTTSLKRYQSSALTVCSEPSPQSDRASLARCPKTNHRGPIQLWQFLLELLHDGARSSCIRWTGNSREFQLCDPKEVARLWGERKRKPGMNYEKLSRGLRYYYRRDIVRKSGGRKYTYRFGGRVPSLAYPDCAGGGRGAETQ
In short: as §1

[8] = molecular target: T5, ELF3 (Homo sapiens, UniProt P78545 1-371); conditions: protein: recombinant; tags: N-terminal GST; dsDNA, one strand shown
T5 sequence: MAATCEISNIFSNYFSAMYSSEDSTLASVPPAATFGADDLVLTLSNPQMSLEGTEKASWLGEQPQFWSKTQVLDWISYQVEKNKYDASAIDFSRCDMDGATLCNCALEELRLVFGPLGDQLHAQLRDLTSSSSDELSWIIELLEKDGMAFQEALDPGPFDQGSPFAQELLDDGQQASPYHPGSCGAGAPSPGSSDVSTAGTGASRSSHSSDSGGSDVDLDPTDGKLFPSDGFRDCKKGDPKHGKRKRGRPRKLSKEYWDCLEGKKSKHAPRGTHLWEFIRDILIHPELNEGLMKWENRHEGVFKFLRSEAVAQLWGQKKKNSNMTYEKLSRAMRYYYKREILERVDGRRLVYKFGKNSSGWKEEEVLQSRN
In short: as §1

[9] = molecular target: CRX (Homo sapiens, UniProt O43186 1-299); conditions: protein: recombinant; tags: N-terminal GST; dsDNA, one strand shown
CRX, sequence (O43186 whole entry): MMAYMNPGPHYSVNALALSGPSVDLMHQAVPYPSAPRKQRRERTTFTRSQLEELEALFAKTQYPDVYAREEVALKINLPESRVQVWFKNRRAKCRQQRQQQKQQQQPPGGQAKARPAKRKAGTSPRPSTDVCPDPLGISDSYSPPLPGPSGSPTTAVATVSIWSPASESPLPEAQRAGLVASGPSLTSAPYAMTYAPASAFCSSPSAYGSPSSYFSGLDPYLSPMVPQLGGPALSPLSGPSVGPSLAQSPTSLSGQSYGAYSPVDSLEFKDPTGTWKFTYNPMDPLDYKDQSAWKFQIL
In short: as §1

[10] = molecular target: ETV1 (Homo sapiens, UniProt P50549 1-477); conditions: protein: recombinant; tags: N-terminal GST; dsDNA, one strand shown
ETV1, sequence (P50549 whole entry): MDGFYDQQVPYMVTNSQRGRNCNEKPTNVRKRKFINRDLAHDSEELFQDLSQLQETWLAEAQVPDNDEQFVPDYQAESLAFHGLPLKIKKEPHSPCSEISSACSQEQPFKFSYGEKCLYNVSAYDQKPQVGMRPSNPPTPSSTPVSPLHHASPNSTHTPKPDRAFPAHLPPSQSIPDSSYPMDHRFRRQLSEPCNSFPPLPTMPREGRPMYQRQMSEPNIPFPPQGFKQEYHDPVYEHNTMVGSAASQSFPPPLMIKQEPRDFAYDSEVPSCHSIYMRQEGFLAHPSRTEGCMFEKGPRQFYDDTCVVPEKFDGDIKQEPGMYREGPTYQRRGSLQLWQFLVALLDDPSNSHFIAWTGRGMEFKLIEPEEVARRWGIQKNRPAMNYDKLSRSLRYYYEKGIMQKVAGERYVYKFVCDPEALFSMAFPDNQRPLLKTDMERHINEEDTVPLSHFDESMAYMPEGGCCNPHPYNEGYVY
In short: as §1

[11] = molecular target: T6, ERF (Homo sapiens, UniProt P50548 1-548); conditions: protein: recombinant; tags: N-terminal GST; dsDNA, one strand shown
T6 sequence: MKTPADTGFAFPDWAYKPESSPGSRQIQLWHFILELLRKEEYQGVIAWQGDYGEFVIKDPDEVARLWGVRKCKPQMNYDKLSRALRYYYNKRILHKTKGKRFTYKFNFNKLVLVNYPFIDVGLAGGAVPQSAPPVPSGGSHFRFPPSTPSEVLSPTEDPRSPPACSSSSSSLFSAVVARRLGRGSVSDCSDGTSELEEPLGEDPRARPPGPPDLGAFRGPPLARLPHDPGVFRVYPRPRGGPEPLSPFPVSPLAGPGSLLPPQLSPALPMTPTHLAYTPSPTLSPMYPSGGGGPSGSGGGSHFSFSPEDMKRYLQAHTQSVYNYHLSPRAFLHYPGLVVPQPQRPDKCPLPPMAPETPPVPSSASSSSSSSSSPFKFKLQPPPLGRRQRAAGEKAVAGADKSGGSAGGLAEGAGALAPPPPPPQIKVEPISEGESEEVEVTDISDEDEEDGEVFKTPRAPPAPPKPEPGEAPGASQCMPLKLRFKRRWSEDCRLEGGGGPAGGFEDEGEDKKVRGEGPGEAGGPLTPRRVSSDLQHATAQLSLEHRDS
In short: as §1

[12] = molecular target: T7, ETV3L (Homo sapiens, UniProt Q6ZN32 1-361); conditions: protein: recombinant; tags: N-terminal GST; dsDNA, one strand shown
T7 sequence: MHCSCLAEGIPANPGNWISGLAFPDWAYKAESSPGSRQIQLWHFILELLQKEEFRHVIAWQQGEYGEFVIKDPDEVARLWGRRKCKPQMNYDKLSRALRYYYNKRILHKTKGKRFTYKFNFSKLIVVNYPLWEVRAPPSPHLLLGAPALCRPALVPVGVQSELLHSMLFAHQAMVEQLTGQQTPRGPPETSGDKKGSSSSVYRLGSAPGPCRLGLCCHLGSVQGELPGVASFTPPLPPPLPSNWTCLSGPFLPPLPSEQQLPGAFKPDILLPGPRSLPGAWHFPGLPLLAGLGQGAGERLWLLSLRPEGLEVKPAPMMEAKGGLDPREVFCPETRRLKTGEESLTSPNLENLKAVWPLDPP
In short: as §1

[13] = molecular target: T8, ETS2 (Homo sapiens, UniProt P15036 1-469); conditions: protein: recombinant; tags: N-terminal GST; dsDNA, one strand shown
T8 sequence: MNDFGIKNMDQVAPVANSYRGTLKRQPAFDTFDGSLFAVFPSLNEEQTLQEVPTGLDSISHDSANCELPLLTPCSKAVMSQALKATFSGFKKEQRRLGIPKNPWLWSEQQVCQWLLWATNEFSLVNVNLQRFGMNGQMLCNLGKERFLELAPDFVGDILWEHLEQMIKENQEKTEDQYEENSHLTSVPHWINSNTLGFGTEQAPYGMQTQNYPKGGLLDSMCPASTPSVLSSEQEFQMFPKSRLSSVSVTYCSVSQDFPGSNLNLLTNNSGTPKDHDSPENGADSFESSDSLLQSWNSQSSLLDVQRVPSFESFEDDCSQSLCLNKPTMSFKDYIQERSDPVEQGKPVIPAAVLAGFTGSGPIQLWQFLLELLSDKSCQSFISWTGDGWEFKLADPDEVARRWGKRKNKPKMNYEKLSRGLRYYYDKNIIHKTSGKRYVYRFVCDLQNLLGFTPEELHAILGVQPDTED
In short: as §1

[14] = molecular target: T9, SPDEF (Homo sapiens, UniProt O95238 1-335); conditions: protein: recombinant; tags: N-terminal GST; dsDNA, one strand shown
T9 sequence: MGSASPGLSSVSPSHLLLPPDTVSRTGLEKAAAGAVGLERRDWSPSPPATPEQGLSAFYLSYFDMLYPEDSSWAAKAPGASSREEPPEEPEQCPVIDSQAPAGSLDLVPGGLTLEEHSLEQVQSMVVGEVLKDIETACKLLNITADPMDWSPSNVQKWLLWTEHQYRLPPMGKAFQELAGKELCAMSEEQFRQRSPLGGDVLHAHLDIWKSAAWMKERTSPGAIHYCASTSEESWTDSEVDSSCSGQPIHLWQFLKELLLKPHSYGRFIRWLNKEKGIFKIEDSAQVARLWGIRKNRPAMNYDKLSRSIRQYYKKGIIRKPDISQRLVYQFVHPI
In short: as §1

[15] = molecular target: T10, ETV7 (Homo sapiens, UniProt Q9Y603 1-341); conditions: protein: recombinant; tags: N-terminal GST; dsDNA, one strand shown
T10 sequence: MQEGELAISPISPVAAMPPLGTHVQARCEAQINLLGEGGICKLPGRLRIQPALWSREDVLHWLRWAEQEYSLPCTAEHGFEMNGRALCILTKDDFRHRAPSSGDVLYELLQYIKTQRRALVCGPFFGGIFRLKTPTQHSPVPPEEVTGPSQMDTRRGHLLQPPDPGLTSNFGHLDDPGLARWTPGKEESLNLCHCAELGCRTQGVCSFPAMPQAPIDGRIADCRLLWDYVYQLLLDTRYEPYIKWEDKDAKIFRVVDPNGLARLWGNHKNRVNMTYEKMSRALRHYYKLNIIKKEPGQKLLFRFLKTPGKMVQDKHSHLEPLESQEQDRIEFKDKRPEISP
In short: as §1

[16] = molecular target: T11, ELF5 (Homo sapiens, UniProt Q9UKW6-2 1-255); conditions: protein: recombinant; tags: N-terminal GST; dsDNA, one strand shown
T11 sequence: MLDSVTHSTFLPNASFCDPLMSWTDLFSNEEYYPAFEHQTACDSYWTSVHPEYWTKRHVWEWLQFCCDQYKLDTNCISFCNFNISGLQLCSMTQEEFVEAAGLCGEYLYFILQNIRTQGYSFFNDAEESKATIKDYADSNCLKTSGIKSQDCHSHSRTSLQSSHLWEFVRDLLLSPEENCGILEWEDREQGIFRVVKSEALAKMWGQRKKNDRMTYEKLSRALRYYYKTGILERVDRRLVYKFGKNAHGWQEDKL
In short: as §1

[17] = molecular target: T12, ETV3 (Homo sapiens, UniProt P41162-2 1-143); conditions: protein: recombinant; tags: N-terminal GST; dsDNA, one strand shown
T12 sequence: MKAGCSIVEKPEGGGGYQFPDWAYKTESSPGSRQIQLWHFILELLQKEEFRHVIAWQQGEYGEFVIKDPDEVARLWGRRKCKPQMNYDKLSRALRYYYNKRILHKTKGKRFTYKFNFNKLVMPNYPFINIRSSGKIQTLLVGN
In short: as §1

[18] = molecular target: ETV6 (Homo sapiens, UniProt P41212 1-452); conditions: protein: recombinant; tags: N-terminal GST; dsDNA, one strand shown
ETV6, sequence (P41212 whole entry): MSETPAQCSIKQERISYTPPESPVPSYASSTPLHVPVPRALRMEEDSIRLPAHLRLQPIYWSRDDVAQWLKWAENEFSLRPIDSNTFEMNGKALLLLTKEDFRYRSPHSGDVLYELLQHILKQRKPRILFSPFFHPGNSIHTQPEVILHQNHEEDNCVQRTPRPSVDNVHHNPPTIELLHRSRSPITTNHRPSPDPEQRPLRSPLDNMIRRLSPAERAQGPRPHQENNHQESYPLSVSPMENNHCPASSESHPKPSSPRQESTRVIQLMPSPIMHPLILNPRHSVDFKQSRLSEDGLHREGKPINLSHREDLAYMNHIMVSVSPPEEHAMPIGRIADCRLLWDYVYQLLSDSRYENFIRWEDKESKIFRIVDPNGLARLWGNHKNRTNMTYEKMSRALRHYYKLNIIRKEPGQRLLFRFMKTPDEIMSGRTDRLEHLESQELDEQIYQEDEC
In short: as §1

Q: For ATATCG, which binding signal [1] is on record?
A: Its binding signal is 1.1 fold enrichment (6-mer frequency, TF over GST control).

Q: What about the binding signal [2] of the same sequence?
A: Its binding signal is 1.16 fold enrichment (6-mer frequency, TF over GST control).

Q: What about the binding signal [3] of the same sequence?
A: The binding signal was 1.14 fold enrichment (6-mer frequency, TF over GST control).

Q: And the binding signal [4]?
A: Its binding signal is 1.07 fold enrichment (6-mer frequency, TF over GST control).

Q: What about the binding signal [5] of the same sequence?
A: The binding signal was 1.22 fold enrichment (6-mer frequency, TF over GST control).

Q: And the binding signal [6]?
A: Its binding signal is 1.21 fold enrichment (6-mer frequency, TF over GST control).

Q: And the binding signal [7]?
A: Its binding signal is 1.18 fold enrichment (6-mer frequency, TF over GST control).

Q: And the binding signal [8]?
A: The binding signal was 1.02 fold enrichment (6-mer frequency, TF over GST control).

Q: What about the binding signal [9] of the same sequence?
A: Its binding signal is 1.07 fold enrichment (6-mer frequency, TF over GST control).

Q: And the binding signal [10]?
A: The binding signal was 1.22 fold enrichment (6-mer frequency, TF over GST control).

Q: And the binding signal [11]?
A: Its binding signal is 1.23 fold enrichment (6-mer frequency, TF over GST control).

Q: What about the binding signal [12] of the same sequence?
A: Its binding signal is 1.23 fold enrichment (6-mer frequency, TF over GST control).

Q: What about the binding signal [13] of the same sequence?
A: Its binding signal is 1.17 fold enrichment (6-mer frequency, TF over GST control).

Q: And the binding signal [14]?
A: The binding signal was 1.26 fold enrichment (6-mer frequency, TF over GST control).

Q: What about the binding signal [15] of the same sequence?
A: The binding signal was 1.16 fold enrichment (6-mer frequency, TF over GST control).

Q: And the binding signal [16]?
A: The binding signal was 1.1 fold enrichment (6-mer frequency, TF over GST control).

Q: And the binding signal [17]?
A: The binding signal was 1.14 fold enrichment (6-mer frequency, TF over GST control).

Q: What about the binding signal [18] of the same sequence?
A: The binding signal was 1.09 fold enrichment (6-mer frequency, TF over GST control).

— paper PMC7862700, “An all-to-all approach to the identification of sequence-specific readers for epigenetic DNA modifications on cytosine”
